# Data taken from PubChem BioAssay (NCATS).
# Results filed as inconclusive are left out. Where a call stands in place of a potency, no number is given. Active and inactive are the calls of the source. Calls come from the whole dose curve; as a rule, active = well fitted curve in the direction sought with a large enough effect; inconclusive = small, poorly fitted or top-dose-only effect, or another doubt; inactive = no such curve, though single readings can be large; an effect the other way counts as inactive or inconclusive.
# Key:
# [1] = biological target: Aldehyde dehydrogenase, mitochondrial (Homo sapiens) (UniProt P05091); assay: qHTS for Inhibitors of the Aldehyde Dehydrogenase Family (ALDH2) Primary screen (AID 2061308); note: nearly all actives have a fitted effect of over 55% in size
# [2] = biological target: Retinaldehyde dehydrogenase 3 (Homo sapiens) (UniProt P47895); assay: qHTS for Inhibitors of the Aldehyde Dehydrogenase Family (ALDH1A3) Confirmatory screens (AID 2061311); note: nearly all actives have a fitted effect of over 60% in size; note: potency is the fitted concentration of half-maximal effect
# [3] = biological target: Retinal dehydrogenase 2 (Homo sapiens) (UniProt O94788); assay: qHTS for Inhibitors of the Aldehyde Dehydrogenase Family (ALDH1A2) Confirmation screens (AID 2061314); note: nearly all actives have a fitted effect of over 65% in size; note: potency is the fitted concentration of half-maximal effect
# [4] = biological target: Aldehyde dehydrogenase 1A1 (Homo sapiens) (UniProt P00352); assay: qHTS for Inhibitors of the Aldehyde Dehydrogenase Family (ALDH1A1) Confirmatory screens (AID 2061316); note: nearly all actives have a fitted effect of over 65% in size; note: potency is the fitted concentration of half-maximal effect
# [5] = biological target: Retinaldehyde dehydrogenase 3 (Homo sapiens) (UniProt P47895); assay: qHTS for Inhibitors of the Aldehyde Dehydrogenase Family (ALDH1A3) Primary screen (AID 2061315); note: potency is the fitted concentration of half-maximal effect
SMILES,Potency [1],Potency [2],Potency [3],Potency [4],Potency [5]
C/C=C/c1ccc2oc(-c3ccc(O)c(OC)c3)c(C)c2c1,inactive,1.01 µM (active),25.1 µM (active),17.9 µM (active),
Cc1ccc(CNc2cccc(N3CCCCC3)c2)cc1,inactive,22.5 µM (active),,,inactive
CNc1ncc(-c2cccc3ccccc23)o1,inactive,25.2 µM (active),10.1 µM (active),,inactive
COc1cc(O)ccc1OCCNCC(O)COc1cccc2[nH]c3ccccc3c12 (configuration not stated),inactive,12.7 µM (active),,,3.16 µM (active)
Oc1cc(NCc2ccc(F)cc2)cc2cccnc12,inactive,1.59 µM (active),inactive,7.12 µM (active),
Cc1ccc(NS(=O)(=O)c2cc3c(cc2N2CCC2)NC(=O)CC3)cc1C,inactive,inactive,22.5 µM (active),11.3 µM (active),inactive
Cc1ccc(CNc2ccc(N3CCNCC3)cc2)cc1,inactive,14.2 µM (active),10.1 µM (active),11.3 µM (active),
O=C1Nc2ccccc2/C1=C\c1ccc([N+](=O)[O-])cc1,inactive,17.8 µM (active),2.83 µM (active),,inactive
CCC(=O)NC(c1ccco1)c1cc(Br)c2cccnc2c1O (configuration not stated),inactive,12.7 µM (active),11.3 µM (active),,inactive
Oc1cccc2cc(NCc3ccccc3F)cnc12,inactive,7.12 µM (active),15.9 µM (active),,inactive
CCN(CC)C(=O)CC(c1ccc2c(c1)OCO2)c1c(O)cc(OC)cc1OC (configuration not stated),inactive,inactive,inactive,,inactive
CN1CCN(c2ccc(NC(=O)c3cccs3)cn2)CC1,inactive,22.5 µM (active),12.7 µM (active),,inactive
CNS(=O)(=O)c1ccc(Cc2c(-c3cccc(-c4ccccc4)c3)[nH]n(-c3nc(C(=O)O)cs3)c2=O)cc1,inactive,4 µM (active),,,inactive
Oc1ccc(CNc2cc(Cl)ccn2)c2cccnc12,inactive,3.57 µM (active),12.7 µM (active),8.96 µM (active),
Cc1noc(C)c1S(=O)(=O)Nc1cnccc1C(=O)Nc1nc(-c2ccccc2)cs1,inactive,inactive,,,inactive
COc1ccc(C(=O)N(Cc2ccccc2)Cc2ccco2)c(O)c1,inactive,14.2 µM (active),25.2 µM (active),,inactive
COc1ccc(Nc2cc(O)c3ncccc3c2)cc1,inactive,0.0357 µM (active),inactive,inactive,
N[C@@H]1CCN(c2cnc3c(O)ccc(C(=O)O)c3c2)C1,inactive,12.7 µM (active),25.2 µM (active),inactive,inactive
NC(=O)C1CCN(c2ncc(-c3ccc4c(c3)OCCCO4)s2)CC1,inactive,inactive,3.57 µM (active),,inactive
N#CN1CCC(NS(=O)(=O)c2ccc(C(F)(F)F)cc2)CC1,inactive,inactive,12.7 µM (active),inactive,inactive
CN(C)c1cccc(-c2cnc(N3CCC(C(N)=O)CC3)nc2)c1,inactive,22.5 µM (active),12.7 µM (active),11.3 µM (active),
O=C1CCCC2=C1C1(CCC1)N=C(Nc1nc3ccccc3o1)N2,inactive,12.7 µM (active),7.98 µM (active),inactive,inactive
COc1ccc(-c2ccc(=O)n(CC(=O)NCCc3ccccc3)n2)cc1,inactive,1.58 µM (active),15.8 µM (active),inactive,inactive
c1c[nH]c(C2CCN(c3ncc(-c4ccc5c(c4)OCCCO5)s3)CC2)n1,inactive,5.04 µM (active),4 µM (active),1.79 µM (active),inactive
O=[S+]([O-])(Nc1nccs1)c1ccc(NCc2cc(F)cc(Cl)c2O)cc1,inactive,inactive,inactive,,inactive
